Measurements reported in PubChem BioAssay (NCI).
This is part of a sample that, as a whole, favours compounds with a hit. Of some 83,000 tested, about 20% had one in any assay.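 Testing used 96-well plates and a 48-hour single-concentration exposure. Example: -40 means 40% of the starting cells died.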 A number with no mark means an inactive call. The source made the active and inactive calls. Rule for the calls: active = growth percent below 10; inactive = the rest.

Test system: ACHN renal
Experiment: NCI-60 one-dose screen, 48 h (100 = growth as untreated, 0 = no growth, -100 = all killed)
Conditions: 10 µM unless noted

SMILES	growth
Fc1ccc(C2=NN(c3ccccc3)C(c3sc(N(CCCl)CCCl)nc3Cl)C2)cc1 (configuration not stated)	79.4%
CC[C@H](C)[C@H](NC(=O)Nc1ccccc1)C(=O)N(C)[C@H](C[C@@H](OC(C)=O)c1nc(C(=O)N[C@@H](Cc2ccccc2)C[C@H](C)C(=O)OC)cs1)C(C)C	25.1%
c1ccc(CCN2CCCCC2Cc2ccccc2)cc1 (configuration not stated)	94.6%
CC(=O)O[C@H]1CCC2(C)C(=CCC3C2CCC2(C)/C(=N/OC(=O)c4ccc(N(CCCl)CCCl)cc4)CCC32)C1 (some centres not stated)	46.4%
O=C(N/N=C/c1ccc(N(CCCl)CCCl)cc1)c1cc(=O)[nH]c(=O)[nH]1	94.2%
O=[As]c1ccc(C(=O)c2ccc(Oc3ccccc3)cc2)cc1 (configuration not stated)	-100% (active)
O=[N+]([O-])c1cc([N+](=O)[O-])c(Cl)c(Cl)c1Cl	-87.1% (active)
Cc1cc(NC(=O)NCCOc2ccc(N3C(N)=NC(N)=NC3(C)C)cc2Cl)ccc1S(=O)(=O)F	94.2%
COc1ccc2c(c1)NC1=C(C(=O)OC1)C2c1cc(OC)c(OC)c(OC)c1 (configuration not stated)	31.1%
C=CCc1ccc(OC(=O)Cc2ccccc2)c(OC)c1	110%
CC(C)(O)/C=C/C(=O)[C@](C)(O)[C@H]1[C@H](O)C[C@@]2(C)[C@@H]3CC=C4[C@@H](C=C(O)C(=O)C4(C)C)[C@]3(C)C(=O)C[C@]12C	-29.9% (active)
C[C@]12CCc3sc(-c4ccc(Cl)cc4)nc3C1=CC[C@@H]1[C@@H]2CC[C@]2(C)C(=O)CC[C@@H]12	70.6%
